This is an account of results in PubChem BioAssay AID1578 (Sanford-Burnham Center for Chemical Genomics, 2009).

The whole screen tested about 290,000 compounds, of which about 3,000 (1%) were called active. The sample holds actives, similar compounds and a random draw of the others, so the mix is not that of the screen. Rule as the data show it: active = inhibition mostly above about 36% (no sharp cut-off); inactive = mostly below about 34%.

This assay can be described thus: inhibition of NOD1-driven NF-kB reporter – cell-based, luminescence, uHTS, primary screen (AID 1578).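 Also: HEK-293T reporter cells stimulated with the NOD1 agonist gamma-tri-DAP.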 The conditions noted are these: NOD1-driven NF-kB luciferase reporter cells, at 4 µM, hits give high values.
Take `Cc1ccc(C(=O)Nc2cnc3ccccc3c2)cc1`: the inhibition was 81.8% (active).
Then `N/C(=N\OCc1ccc([N+](=O)[O-])cc1)c1ccncc1`, with -27.7% (inactive); and `Oc1c(C(Nc2ccccn2)c2cccnc2)cc(Cl)c2cccnc12` (stereo not given), with 15.5% (inactive); and `O=C(NC(=O)N1CCCCC1)c1ccccc1`, with -30.9% (inactive).
Then `COc1cc2[nH]c(=O)n(C3CCCCC3)c(=O)c2cc1OC`, with 3.9% (inactive).
Then `N#CC(c1nc2ccccc2nc1N1CCCCC1)S(=O)(=O)c1ccc(Cl)cc1` (stereo not given), with 88.1% (active).
Regarding `O=c1c2cnn(-c3ccccc3)c2nc(-c2cccs2)n1-c1cccc(Cl)c1`, the inhibition is -3.1% (inactive).
Then `CC1CC(NC(=O)c2cnc3n(c2=O)CCS3)CC(C)(C)C1` (stereo not given), with -9% (inactive).
Then `O=C(O)c1ccc(N2C(=O)/C(=C/C=C/c3ccccc3)SC2=S)cc1`, with -13.7% (inactive); and `CCCCN1C=CC(=C2N=c3cccc([N+](=O)[O-])c3=N2)C=C1`, with 35.9% (inactive); and `CCN1CCN(C(=O)COCc2cc(-c3ccc4c(c3)OCO4)on2)CC1`, with -17.7% (inactive).
In the case of `COc1ccc(NC(=O)C(NC(=O)c2ccc(C)cc2)c2ccccc2)cc1` (stereo not given) it was 62.7% (active).
With `Cc1ccccc1C(CC(=O)c1cccs1)C(C#N)C#N` (stereo not given), the inhibition is 85.2% (active).
Then `COc1cc2c(cc1OC)C(c1ccccc1)N(C(=O)CCl)CC2` (stereo not given), with 43.6% (inactive); and `CC(C)(C)OC(=O)NC(Cc1ccccc1)C(=O)N1CCC(C(=O)NCC(=O)Nc2ccc(F)cc2)CC1` (stereo not given), with -18% (inactive).
Then `Cc1[nH]nc2c1C(c1cccnc1)N(c1ccc(Br)cc1)C2=O` (stereo not given), with 43.6% (active).
Then `O=C(CSc1nc2ccccc2c(=O)n1-c1ccccc1)N1CCCc2ccccc21`, with -19.1% (inactive).
Take `CC(=O)N1N=C(c2ccc(Cl)cc2)CC1c1ccc([N+](=O)[O-])cc1` (stereo not given): the inhibition is -12.3% (inactive).
Then `NC(CCC(=O)O)C12CC3CC(CC(C3)C1)C2` (stereo not given), with -26.1% (inactive); and `O=C(O)/C=C/c1ccc(-n2ccnc2)cc1`, with 1.1% (inactive); and `CC(C)OC(=O)c1ccc(COC(=O)c2cccc(-c3nnc(-c4ccccc4)o3)c2)cc1`, with -13% (inactive).
Then `CN1CCN(c2nc(-c3cccc([N+](=O)[O-])c3)nc3ccccc23)CC1`, with -0.7% (inactive); and `COc1cc2c(cc1OC)C(c1ccc(-c3ccc(Cl)cc3Cl)o1)=NCC2`, with 58.8% (inactive); and `CCN(CC)C(=S)Sc1c(-c2ccccc2)c2cc(Cl)ccc2[nH]c1=O`, with 78.1% (active).
Then `COc1cccc(CN2CCN(C3CCOCC3)CC2CCO)c1` (stereo not given), with 2.6% (inactive); and `COc1ccccc1OCCCOc1ccc(/C=C2\SC(=O)NC2=O)cc1OC`, with 54.4% (inactive).
Take `CCOC(=O)c1c(O)c(O)c(C(=O)OCC)n1-c1ccccc1`: the inhibition was -8.7% (inactive).
In the case of `C=C1CCC[C@]2(C)C[C@H]3OC(=O)C(CN[C@@H](C)c4ccccc4)[C@H]3CC12` (stereo not given in full) it was -16.5% (inactive); in that of `CCOC(=O)c1c(C)[nH]c(C)c1C(=O)CSc1nc2ccccc2c(=O)n1-c1ccc(C)cc1`, -25.1% (inactive); in that of `COc1ccc(OCc2nnc(SCC(=O)NC3CCCCC3)o2)cc1`, -22.6% (inactive).
Then `CCn1c(SCC(=O)N/N=C/c2ccccc2OCC(=O)O)nnc1-c1ccc(C(C)(C)C)cc1`, with 86.7% (active).
In the case of `NC(=O)c1ccc(-c2ncc(-c3ccccc3)o2)cc1` it was 14.6% (inactive).
As to `O=C(Nc1ccc(Cl)cc1)Nc1cccc(C(=O)O)c1`, the inhibition is 67.9% (active).
Take `Cn1cnnc1SCc1ccc(C#N)cc1Cl`: the inhibition was -35.4% (inactive).
Then `C=C1CC2C=C(NC(C)=O)CC(C1)C2` (stereo not given), with -6.6% (inactive); and `COc1ccccc1CNC(=O)C1CCN(C(=O)c2sccc2-n2cccc2)CC1`, with -18.4% (inactive); and `Cc1cc(C)c(S(=O)(=O)Nc2ccncc2)cc1C`, with -25.9% (inactive).
In the case of `Cc1ccnc(NS(=O)(=O)c2ccc(NC(=O)c3cc(=O)c4ccccc4o3)cc2)n1` it was -0.9% (inactive); in that of `COc1ccc2sc3ccccc3c(=O)c2c1`, -32.1% (inactive); in that of `Cc1cc(C(=O)CN2C(=O)c3ccccc3S2(=O)=O)c(C)n1-c1ccccc1`, 94.4% (active).
Then `O=S(=O)(NC1CCCCC1)c1cccc(-c2nnc(-c3ccccc3)o2)c1`, with 8.5% (inactive).
As to `CCN(Cc1ccccc1)S(=O)(=O)c1ccc(OC)cc1`, the inhibition was 14.2% (inactive).
As to `Cc1ccc(C(=O)NC2CC3CCC(C2)N3Cc2ccco2)cc1` (stereo not given), the inhibition was -13.6% (inactive).
In the case of `O=C(CC1Sc2ccccc2NC1=O)OC(C(=O)NCCc1ccccc1)c1cccnc1` (stereo not given) it was 3.7% (inactive).
Then `CN(C)c1ccc(/C=C/c2cc[n+](C)cc2)cc1`, with 25% (inactive); and `O=C(CNC(=O)c1cccs1)NCCN1CCN(Cc2ccccc2)CC1`, with -22.6% (inactive); and `CCN1CCN(CCOCCOc2ccccc2-c2ccccc2)CC1`, with -24.4% (inactive).
Then `CCN1C(=O)N(CC)C2C1N(C(C)=O)C(=O)N2C(C)=O` (stereo not given), with -26.2% (inactive); and `CCO[C@H]1OC(C(=O)N2CCCCCCC2)=C[C@@H](C)[C@@H]1CCCO`, with 40% (active); and `CC1(C)C(=O)CC[C@]2(C)C3C(=O)C=C4[C@H]5C[C@@](C)(C(=O)O)CC[C@]5(C)CC[C@]4(C)[C@]3(C)CC[C@@H]12` (stereo not given in full), with -7.3% (inactive).
For `CCOc1cc(C(=O)Nc2ccc3c(c2)OCO3)ccc1OC(F)F`, the inhibition is -17.4% (inactive).
Then `Nc1cc(N)nc(SCC(=O)Nc2ccccc2)n1`, with 17.4% (inactive).
Then `COc1ccc2c(c1)c1nc3n(c(=O)c1n2CC(=O)Nc1cc(C)[nH]n1)CCS3`, with 63.4% (active); and `COC(=O)Nc1ccc(N2CCOCC2)c(S(=O)(=O)N2CCOCC2)c1`, with -18% (inactive); and `COc1cccc(C(=O)C2CCCN(C(=O)CCC3=NNC(=O)CC3)C2)c1` (stereo not given), with -14.9% (inactive).
As to `COC(=O)Nc1ccc(C)c(NC(=O)OC)c1`, the inhibition is -7.3% (inactive).
Then `O=C(Nc1ccccc1)C1(c2ccccc2)CC1(Cl)Cl` (stereo not given), with -28.2% (inactive); and `Cc1ccc(C)c(C(=O)CN2C(=O)CCC2=O)c1`, with -14.2% (inactive).
For `Cc1c(C(=O)NCCN(C)C)oc2ccc(S(=O)(=O)N3CCC4(CC3)OCCO4)cc12`, the inhibition was -12.2% (inactive).
Then `O=C(Nc1cccnc1)Nc1ccccc1Cl`, with -8.9% (inactive).
As for `Nc1nc2ccccc2n1C(=O)c1ccccc1`, the inhibition was -26.6% (inactive).
In the case of `O=c1[nH]c(C2CCN(S(=O)(=O)Cc3ccccc3)CC2)nc2c1nnn2Cc1cccc(Cl)c1` it was -7.8% (inactive); in that of `COc1ccc(CNC(=O)CCSCc2ccc(C)cc2)cc1`, -7.5% (inactive); in that of `COCCSc1nnc(NC(=O)Cc2ccc(OC)cc2)s1`, -20.4% (inactive).
Then `COCCN1C(=O)c2cc(C(=O)Nc3cccc(F)c3)ccc2C1Nc1cccc(F)c1` (stereo not given), with 2.2% (inactive); and `COc1ccc2c(CC(=O)Nc3ccccc3OC)coc2c1`, with 57.6% (active); and `CCC(O)(CC)C(=O)N/N=C/c1cc(Br)cc(Br)c1O`, with 1.3% (inactive).
Then `Cc1cc(=O)[nH]c(SCC(=O)Nc2ccc(F)cc2)c1C#N`, with -21.3% (inactive); and `O=C(O)CCn1c(SCCOc2ccccc2)nc2ccccc21`, with -29.9% (inactive); and `Cc1ccc2c(c1)cc(CN(Cc1cccnc1)C(=O)NCc1ccccc1)c1nnnn12`, with -2.2% (inactive).
With `COc1cccc(Nc2c(Nc3cccc(OC)c3)c(=O)c2=O)c1`, the inhibition was -10.3% (inactive).
Take `Cc1ccccc1C(=O)Nc1c(C)[nH]c(=O)[nH]c1=O`: the inhibition was -1.1% (inactive).
Then `CC1CCN(c2nc(-c3ccccc3)c(C#N)c(=O)[nH]2)CC1`, with 34.5% (inactive); and `CCNC(=S)N(CCc1c(C)[nH]c2ccc(Cl)cc12)Cc1cccnc1`, with 11.3% (inactive).
In the case of `O=c1[nH]c(/C(Cl)=C/c2cc(Cl)ccc2O)nc2cc(Cl)ccc12` it was 81.7% (active); in that of `COc1cc(OC)cc(-c2nnc(SCC(=O)Nc3cccc(C(=O)O)c3)s2)c1`, -32.1% (inactive).
Then `CN(CC(=O)N1CCN(c2ccc(F)cc2)CC1)S(=O)(=O)c1ccc2c(c1)c(=O)n(C)c(=O)n2C`, with -11.7% (inactive); and `COc1ccc(C(CCN(Cc2ccc(OC)c(OC)c2)C(C)=O)c2ccccc2)cc1` (stereo not given), with 14.5% (inactive); and `CC/C(=N\NC(=O)c1ccc(Br)cc1)c1ccccc1`, with -30.9% (inactive).
Regarding `Cc1[nH]c2ccccc2c1C(=O)C(=O)N(C)C1CCCCC1`, the inhibition was -23.5% (inactive).
In the case of `COc1ccc(/C=N/NC(=O)c2cc(C3CC3)[nH]n2)cc1OC` it was -1.2% (inactive); in that of `CCOc1ccc(CCNC(=O)c2cc3sccc3n2CC)cc1OCC`, 49.7% (active); in that of `Fc1ccc(-c2noc(-c3ccc4c(c3)CCO4)n2)cc1`, -17.4% (inactive).
In the case of `O=[N+]([O-])c1ccc(-c2ccc(/C=N/Nc3nc(N4CCCC4)nc(N4CCCC4)n3)o2)cc1` it was -26.6% (inactive); in that of `C/C(CS(=O)(=O)c1ccccc1)=N\O`, -22.4% (inactive); in that of `COc1ccc(/C=N/Nc2ccccn2)cc1OC`, 1.4% (inactive).
In the case of `Oc1ccc2ccccc2c1N=Nc1nccs1` it was 106% (active).
For `CCN(CC)c1ccc(/C=c2\sc3nc4ccccc4n3c2=O)c(O)c1`, the inhibition is 33.8% (inactive).
Take `CCS(=O)(=O)c1ccc(N=Nc2ccc(O)c3ncccc23)c(OC)c1`: the inhibition was -30% (inactive).
In the case of `CC1CCCN(CC(=O)Nc2ccc(S(=O)(=O)N3CCCCCC3)cc2)C1` (stereo not given) it was -8.7% (inactive); in that of `CC(=O)Nc1ccc(C(=O)OCC(=O)Nc2c(F)cccc2F)cc1`, -4.7% (inactive).
Then `Cc1ccc(Cl)cc1N1CCN(Cc2nnnn2Cc2ccco2)CC1`, with -5.9% (inactive); and `Fc1ccc(-n2nnnc2-c2ccccc2Cl)cc1`, with -26.4% (inactive); and `COc1ccc(CNC(=O)c2ccc(CS(=O)(=O)Cc3ccccc3F)o2)cc1`, with 6% (inactive).
Then `CCOC(=O)N1CCN(CC(=O)Nc2ccc(F)c(F)c2)CC1`, with 10.6% (inactive).
